Consider twelve molecules from PubChem BioAssay (Tox21).

Structures are written as SMILES. A number with no mark means an inactive call. Records with an inconclusive call do not appear. Calls of active or inactive are those of the source. Calls come from the whole dose curve; as a rule, active = well fitted curve in the direction sought with a large enough effect in the repeat runs; inconclusive = weak or mixed curves; inactive = no such curve, though single readings can be large; an effect the other way counts as inactive or inconclusive.

The nature of assay [1]: Caspase-3/7 induction in HepG2 cells by small molecules, qHTS assay (AID 1346978). Note: nearly all actives have a fitted effect of over 15% in size. The method, boiled down: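 Wild-type HepG2 cells, 2,000/well, settled 5 hr at 37 C and 5% CO2, then compound-treated for 17 hr; caspase-3/7 activity read by luminescent Caspase-Glo 3/7 after 30 min at room temperature.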
Assay [2] can be described thus: Caspase-3/7 induction in CHO-K1 cells by small molecules, qHTS cell viability counter screen (AID 1346979). Note: nearly all actives have a fitted effect of over 35% in size. Note: potency is the fitted concentration of half-maximal effect. In outline:
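Multiplexed with Caspase-Glo 3/7 in CHO-K1 cells, this counter screen added CellTiter-Fluor after 16hr of compound exposure and recorded fluorescence 1hr later.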
(Quantitative high-throughput screening tests each substance at several concentrations.)

A short description of assay [3]: Caspase-3/7 induction in CHO-K1 cells by small molecules, qHTS assay (AID 1346980). Note: nearly all actives have a fitted effect of over 15% in size. The method, boiled down: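 Wild-type CHO-K1 cells exposed to compounds for 17hr at 37 C, 5% CO2. Caspase-3/7 activity then measured by Caspase-Glo 3/7 luminescence after 30min at room temperature.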
Assay [4] concerns the target Nuclear receptor subfamily 1 group I member 2 (Homo sapiens) (UniProt O75469). Briefly: Human pregnane X receptor (PXR) small molecule agonists, qHTS assay (AID 1346982). Note: nearly all actives have a fitted effect of over 35% in size. Note: potency is the fitted concentration of half-maximal effect. The method, boiled down:
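PXR-Luc HepG2 cells (CYP3A4 promoter-driven luciferase) were seeded in medium with 5% charcoal-stripped FBS, left 5 hr at 37 C, then exposed to compounds in DMSO for 24 hr. Luminescence was read after ONE-Glo addition.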

For assay [5] the target is unchanged. Briefly: CYP3A4 induction through human pregnane X receptor (PXR) by small molecules, qHTS assay (AID 1346984). Note: nearly all actives have a fitted effect of over 40% in size. The method, boiled down: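 DPX-2 cells (HepG2 co-transfected with PXR and CYP3A4 promoter-luciferase) treated with compounds 24 h at 37C; luciferin-IPA CYP3A4 substrate 3uM final added for 3 h, then One-Glo; luminescence read. qHTS format.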
The target is the same in assay [6]. The experiment in a line: Human pregnane X receptor (PXR) activation by small molecules, qHTS assay (AID 1346985). Note: nearly all actives have a fitted effect of over 40% in size. Note: potency is the fitted concentration of half-maximal effect. The method, boiled down:
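DPX-2 cells (HepG2 co-transfected with a PXR response element and a CYP3A4-promoter luciferase construct) were seeded at 2,000 per well, rested 5 hr at 37C, then exposed to DMSO-dissolved compounds for 24 hr. Activation was read as luciferase luminescence.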

In assay [7] the target is Cytochrome P450 2D6 (Homo sapiens) (UniProt P10635). The experiment in a line: Cytochrome P450 Family 2 Subfamily D Member 6 (CYP2D6) small molecule antagonists: luciferase reporter qHTS assay (AID 1671196). Note: nearly all actives have a fitted effect of over 50% in size. Note: potency is the fitted concentration of half-maximal effect. In outline: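 CYP2D6 enzyme–substrate mix was held with compound for 10 min at room temperature, then NADPH regeneration solution was added and the reaction ran 1 h at room temperature. Luciferin product was detected by luminescence after 20 min with detection reagent.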
Chain of Cytochrome P450 2D6 (Homo sapiens) (P10635 whole entry, looked up): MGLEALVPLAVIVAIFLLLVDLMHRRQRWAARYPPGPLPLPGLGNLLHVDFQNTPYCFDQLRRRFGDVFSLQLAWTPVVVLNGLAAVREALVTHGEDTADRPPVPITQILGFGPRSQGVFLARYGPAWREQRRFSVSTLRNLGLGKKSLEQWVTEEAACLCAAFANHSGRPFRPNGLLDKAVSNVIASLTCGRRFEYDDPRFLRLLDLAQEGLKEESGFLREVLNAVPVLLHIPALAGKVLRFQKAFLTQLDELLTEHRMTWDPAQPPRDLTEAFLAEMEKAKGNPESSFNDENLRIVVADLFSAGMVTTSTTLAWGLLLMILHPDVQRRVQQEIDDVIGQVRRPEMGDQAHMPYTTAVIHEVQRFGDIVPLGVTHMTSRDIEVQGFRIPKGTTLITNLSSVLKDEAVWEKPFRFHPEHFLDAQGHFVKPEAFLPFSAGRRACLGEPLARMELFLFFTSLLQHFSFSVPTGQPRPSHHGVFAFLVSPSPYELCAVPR
A general note: A reporter such as luciferase makes a cellular process visible.

Assay [8] has as its target Cytochrome P450 2C19 (Homo sapiens) (UniProt P33261). Briefly: Cytochrome P450 Family 2 Subfamily C Member 19 (CYP2C19) small molecule antagonists: luciferase reporter qHTS assay (AID 1671197). Note: nearly all actives have a fitted effect of over 65% in size. Note: potency is the fitted concentration of half-maximal effect. The method, boiled down: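 Relative luminescence units recorded 20 min after the detection reagent stopped a 1 h, 37C CYP2C19 reaction on proluciferin substrate, which was started by NADPH regeneration following 10 min room-temperature compound preincubation; ketoconazole positive control.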

In assay [9] the target is Cytochrome P450 2C9 (Homo sapiens) (UniProt P11712). The experiment in a line: Cytochrome P450 Family 2 Subfamily C Member 9 (CYP2C9) small molecule antagonists: luciferase reporter qHTS assay (AID 1671198). Note: nearly all actives have a fitted effect of over 50% in size. Note: potency is the fitted concentration of half-maximal effect. The method, boiled down:
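P450-Glo proluciferin substrate with CYP2C9 enzyme; 10 min RT preincubation, then NADPH regeneration 1 h at 37C; luciferin detection reagent 20 min RT, luminescence in relative luminescence units.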

Assay [10] concerns the target Voltage-gated inwardly rectifying potassium channel KCNH2 (Homo sapiens) (UniProt Q12809). Briefly: Human Ether-a-go-go-Related Gene (hERG) channel small molecule antagonists: fluorescence cell-based qHTS assay (AID 1671200).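 Note: hERG-expressing U2OS cells given a thallium stimulus after FluxOR II dye loading; series mostly up to about 77 µM; nearly all actives have a fitted effect of over 50% in size.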 In outline:
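Cell line hERG-U2OS; dye FluxOR II, 1 h RT dark; Tl+ stimulus; ex 480/em 540 nm, read each second for 2 min.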

The target of assay [11] is Cytochrome P450 3A4 (Homo sapiens) (UniProt P08684). Briefly: Cytochrome P450 Family 3 Subfamily A Member 4 (CYP3A4) small molecule antagonists: luciferase reporter qHTS assay (AID 1671201). Note: series mostly up to about 120 µM; nearly all actives have a fitted effect of over 50% in size. The method, boiled down:
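Room-temperature assay throughout: 10 min compound–enzyme/substrate preincubation, 1 h reaction after NADPH regeneration solution, 20 min detection. Luciferin formed from proluciferin substrate is quantified by luminescence.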

In assay [12] the target is Cytochrome P450 1A2 (Homo sapiens) (UniProt P05177). Briefly: Cytochrome P450 Family 1 Subfamily A Member 2 (CYP1A2) small molecule antagonists: luciferase reporter qHTS assay (AID 1671199). Note: nearly all actives have a fitted effect of over 50% in size. Note: potency is the fitted concentration of half-maximal effect. The method, boiled down:
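Human CYP1A2 activity measured with a P450-Glo proluciferin substrate; compounds in DMSO preincubated 10 min at room temperature with enzyme-substrate mix, then NADPH regeneration system added for 1 h. Luciferin detection reagent, 20 min, luminescence read.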

The target of assay [13] is Nuclear receptor subfamily 1 group I member 2 (Rattus norvegicus) (UniProt Q9R1A7). The experiment in a line: Rat pregnane X receptor (rPXR) activation by small molecules, qHTS assay (AID 1346983). Note: nearly all actives have a fitted effect of over 20% in size. To be noted: rPXR luciferase reporter cells, One-Glo luminescence, 24 h; max activation: hits give high values. In outline:
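Cell-based rPXR activation assay: rPXR cells, 2,000 per well, rested 5hr at 37 C, then exposed to compounds in DMSO for 24 hr at 37 C. Luciferase activity read by One-Glo luminescence after 30 min at room temperature.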

The nature of assay [14]: Caspase-3/7 induction in HepG2 cells by small molecules, qHTS cell viability counter screen (AID 1346981). Note: series mostly up to about 92 µM; nearly all actives have a fitted effect of over 30% in size. In outline:
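Wild-type HepG2 cells (2,000/well) were allowed to settle for 5 hr at 37 C, 5% CO2, then dosed with compounds in DMSO by pin transfer. After 16 hr at 37 C, CellTiter-Fluor was added and fluorescence read 1 hr later.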
% is set by controls: 0 for no effect and ±100 for the full control effect.

Chain of Cytochrome P450 1A2 (Homo sapiens) (P05177 whole entry, looked up): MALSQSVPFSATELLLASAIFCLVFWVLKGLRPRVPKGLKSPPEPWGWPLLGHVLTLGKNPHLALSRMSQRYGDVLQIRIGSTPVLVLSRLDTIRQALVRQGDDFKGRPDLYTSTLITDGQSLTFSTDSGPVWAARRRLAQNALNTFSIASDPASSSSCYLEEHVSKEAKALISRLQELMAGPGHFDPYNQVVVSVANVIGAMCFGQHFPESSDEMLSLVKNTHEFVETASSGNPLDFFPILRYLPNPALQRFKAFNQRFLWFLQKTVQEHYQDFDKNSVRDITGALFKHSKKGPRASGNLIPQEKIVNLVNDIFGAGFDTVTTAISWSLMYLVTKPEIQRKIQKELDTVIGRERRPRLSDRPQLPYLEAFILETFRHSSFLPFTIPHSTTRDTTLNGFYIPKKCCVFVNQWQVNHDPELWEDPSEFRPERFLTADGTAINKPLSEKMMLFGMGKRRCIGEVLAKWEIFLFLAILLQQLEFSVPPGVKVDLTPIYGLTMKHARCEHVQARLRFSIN
Chain of Voltage-gated inwardly rectifying potassium channel KCNH2 (Homo sapiens) (Q12809 whole entry, looked up): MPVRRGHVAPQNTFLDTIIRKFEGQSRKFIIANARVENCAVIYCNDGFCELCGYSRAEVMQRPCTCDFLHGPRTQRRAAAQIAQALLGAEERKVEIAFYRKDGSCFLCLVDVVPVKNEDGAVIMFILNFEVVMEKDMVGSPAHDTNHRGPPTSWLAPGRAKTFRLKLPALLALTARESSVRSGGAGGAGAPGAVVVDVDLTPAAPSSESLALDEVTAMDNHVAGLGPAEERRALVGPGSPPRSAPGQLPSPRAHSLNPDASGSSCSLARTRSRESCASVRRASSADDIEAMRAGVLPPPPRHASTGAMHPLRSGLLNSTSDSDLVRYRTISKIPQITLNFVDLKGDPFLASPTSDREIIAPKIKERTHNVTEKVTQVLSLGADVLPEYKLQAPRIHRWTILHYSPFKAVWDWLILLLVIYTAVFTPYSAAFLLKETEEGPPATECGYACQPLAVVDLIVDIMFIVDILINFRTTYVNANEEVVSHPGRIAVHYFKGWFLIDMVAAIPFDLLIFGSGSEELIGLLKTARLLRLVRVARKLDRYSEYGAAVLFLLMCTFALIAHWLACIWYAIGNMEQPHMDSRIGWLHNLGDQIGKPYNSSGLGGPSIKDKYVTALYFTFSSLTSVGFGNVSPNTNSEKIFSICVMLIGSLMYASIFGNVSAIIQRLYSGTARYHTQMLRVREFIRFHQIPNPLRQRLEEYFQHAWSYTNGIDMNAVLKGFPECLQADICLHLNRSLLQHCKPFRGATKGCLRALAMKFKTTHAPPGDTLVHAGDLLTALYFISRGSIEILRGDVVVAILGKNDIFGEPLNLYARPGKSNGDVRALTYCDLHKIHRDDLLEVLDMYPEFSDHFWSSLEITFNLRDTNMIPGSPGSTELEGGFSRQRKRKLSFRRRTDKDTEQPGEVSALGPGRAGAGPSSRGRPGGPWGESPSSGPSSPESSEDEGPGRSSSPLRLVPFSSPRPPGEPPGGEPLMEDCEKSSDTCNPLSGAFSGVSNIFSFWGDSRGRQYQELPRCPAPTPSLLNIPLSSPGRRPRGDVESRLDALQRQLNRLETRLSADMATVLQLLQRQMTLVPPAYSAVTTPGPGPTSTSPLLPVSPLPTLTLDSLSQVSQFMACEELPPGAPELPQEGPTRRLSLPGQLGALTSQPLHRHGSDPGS
Chain of Cytochrome P450 2C9 (Homo sapiens) (P11712 whole entry, looked up): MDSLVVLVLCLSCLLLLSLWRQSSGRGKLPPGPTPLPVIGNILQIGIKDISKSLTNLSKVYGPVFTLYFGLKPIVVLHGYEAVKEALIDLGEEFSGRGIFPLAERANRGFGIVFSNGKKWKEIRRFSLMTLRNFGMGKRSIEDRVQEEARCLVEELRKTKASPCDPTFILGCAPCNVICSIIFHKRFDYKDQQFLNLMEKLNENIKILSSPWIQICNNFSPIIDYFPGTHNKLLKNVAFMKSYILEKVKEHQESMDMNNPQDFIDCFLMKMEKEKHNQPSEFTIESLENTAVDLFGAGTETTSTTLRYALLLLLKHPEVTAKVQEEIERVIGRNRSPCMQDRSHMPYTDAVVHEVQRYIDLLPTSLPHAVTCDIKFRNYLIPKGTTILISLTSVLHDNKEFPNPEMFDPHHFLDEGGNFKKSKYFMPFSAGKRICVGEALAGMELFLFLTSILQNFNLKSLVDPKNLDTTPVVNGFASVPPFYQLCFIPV
Chain of Cytochrome P450 2C19 (Homo sapiens) (P33261 whole entry, looked up): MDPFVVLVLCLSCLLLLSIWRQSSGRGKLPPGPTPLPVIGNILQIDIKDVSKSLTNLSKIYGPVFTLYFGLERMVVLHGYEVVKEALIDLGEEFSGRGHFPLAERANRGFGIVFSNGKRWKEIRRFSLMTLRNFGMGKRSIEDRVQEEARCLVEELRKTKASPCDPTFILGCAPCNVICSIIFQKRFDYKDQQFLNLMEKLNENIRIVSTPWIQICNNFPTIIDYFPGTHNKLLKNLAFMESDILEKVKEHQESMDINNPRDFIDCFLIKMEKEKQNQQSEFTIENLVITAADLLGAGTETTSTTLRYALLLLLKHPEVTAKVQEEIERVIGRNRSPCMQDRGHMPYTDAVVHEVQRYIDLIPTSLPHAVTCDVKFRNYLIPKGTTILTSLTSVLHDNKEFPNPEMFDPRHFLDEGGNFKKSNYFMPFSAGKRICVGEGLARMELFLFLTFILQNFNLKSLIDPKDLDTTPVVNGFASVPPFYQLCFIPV
Chain of Cytochrome P450 3A4 (Homo sapiens) (P08684 whole entry, looked up): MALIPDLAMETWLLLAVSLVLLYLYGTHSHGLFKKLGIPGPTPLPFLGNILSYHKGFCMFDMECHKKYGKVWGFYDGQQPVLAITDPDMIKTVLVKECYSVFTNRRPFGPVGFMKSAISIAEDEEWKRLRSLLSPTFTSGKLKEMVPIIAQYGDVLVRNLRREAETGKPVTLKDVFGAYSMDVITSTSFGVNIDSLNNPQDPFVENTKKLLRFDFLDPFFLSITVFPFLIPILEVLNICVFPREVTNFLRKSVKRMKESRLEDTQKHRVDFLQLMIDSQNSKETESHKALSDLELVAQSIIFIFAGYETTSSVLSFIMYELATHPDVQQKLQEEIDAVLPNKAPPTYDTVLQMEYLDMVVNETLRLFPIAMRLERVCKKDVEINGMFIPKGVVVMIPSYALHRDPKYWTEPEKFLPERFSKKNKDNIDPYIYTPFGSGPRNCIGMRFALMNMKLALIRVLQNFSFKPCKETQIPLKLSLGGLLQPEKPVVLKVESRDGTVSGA
Chain of Nuclear receptor subfamily 1 group I member 2 (Homo sapiens) (O75469 whole entry, looked up): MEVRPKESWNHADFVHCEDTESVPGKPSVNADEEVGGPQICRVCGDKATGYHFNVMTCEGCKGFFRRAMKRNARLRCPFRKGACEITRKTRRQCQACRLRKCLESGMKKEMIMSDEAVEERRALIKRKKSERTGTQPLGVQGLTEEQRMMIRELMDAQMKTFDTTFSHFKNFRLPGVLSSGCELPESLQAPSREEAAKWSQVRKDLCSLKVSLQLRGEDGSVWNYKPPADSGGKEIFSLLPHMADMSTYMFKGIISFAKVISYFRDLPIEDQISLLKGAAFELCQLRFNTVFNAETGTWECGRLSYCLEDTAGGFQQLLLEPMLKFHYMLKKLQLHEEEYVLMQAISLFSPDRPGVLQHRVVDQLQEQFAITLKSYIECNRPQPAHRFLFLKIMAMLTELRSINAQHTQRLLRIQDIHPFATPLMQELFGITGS
Chain of Nuclear receptor subfamily 1 group I member 2 (Rattus norvegicus) (Q9R1A7 whole entry, looked up): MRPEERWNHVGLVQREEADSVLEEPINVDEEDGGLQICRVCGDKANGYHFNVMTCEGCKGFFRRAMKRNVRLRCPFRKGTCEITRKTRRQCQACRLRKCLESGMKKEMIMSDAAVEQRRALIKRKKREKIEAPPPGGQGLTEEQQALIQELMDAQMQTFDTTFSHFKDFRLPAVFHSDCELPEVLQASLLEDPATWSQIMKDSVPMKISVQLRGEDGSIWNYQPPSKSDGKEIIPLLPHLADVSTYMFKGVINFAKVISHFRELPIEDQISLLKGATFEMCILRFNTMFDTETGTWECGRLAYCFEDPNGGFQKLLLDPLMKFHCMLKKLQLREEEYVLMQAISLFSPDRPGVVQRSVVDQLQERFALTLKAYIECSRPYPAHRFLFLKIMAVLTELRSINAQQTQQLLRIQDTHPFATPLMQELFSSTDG

As for `CC(C)O`, the Potency result in assay [1], in assay [2], in [4], in assay [5], in assay [6] and in assay [7] was “inactive” throughout. Besides, the Potency result in [8], in [9], in assay [10] and in assay [11] was “inactive” each time. Besides, in assay [3], the call was inactive.

Regarding `NNS(=O)(=O)c1ccc(Oc2ccc(S(=O)(=O)NN)cc2)cc1`, the Potency entry in assay [1], in [2], in assay [7], in assay [12], in assay [10] and in assay [11] was “inactive” throughout. Further, the outcome in assay [3] was inactive. Moreover, the Potency in assay [8] was 10 µM (active); in assay [9] it was 5.03 µM (active).

For the molecule `O=C(O[C@@H](C(=O)O)[C@@H](OC(=O)c1ccccc1)C(=O)O)c1ccccc1`, the Potency result in assay [1], in assay [2], in assay [4], in assay [9], in assay [10] and in assay [11] was “inactive” throughout. Also, the molecule was classed as inactive in assay [3]. The Potency in assay [8] is 45.6 µM (active); in assay [12] it was 72.2 µM (active).

Regarding `NC1=NCC2c3ccccc3Cc3ccccc3N12` (stereo not drawn), the Potency entry in assay [1] and in assay [2] was “inactive” each time. Moreover, the result in assay [3] was inactive. Moreover, the max activation in assay [13] is 0.173%.

`CCCNC(C)(C)COC(=O)c1ccccc1`: the Potency result in [1], in [2], in assay [14] and in [10] was “inactive” in each case. Besides, the outcome in [3] was inactive.

`C1CCOC1`: the Potency entry in assay [1], in assay [2], in assay [14] and in [10] was “inactive” each time. Moreover, the result in assay [3] was inactive.

As for `O=Cc1ccc(F)c(Br)c1`, the Potency result in assay [1], in assay [2], in assay [4], in assay [7], in [8] and in [9] was “inactive” each time. Further, the Potency result in [10] and in assay [11] was “inactive” in each case. The result in [3] was inactive. Also, the Potency in [12] is 35.6 µM (active).

Consider `CCCCCCCCOC(=O)CCCCCCCCC(=O)OCCCCCCCC`, for which the Potency result in assay [1], in assay [2], in [4], in assay [7], in [8] and in assay [9] was “inactive” throughout. Moreover, the Potency entry in assay [12], in assay [10] and in assay [11] was “inactive” in each case. Further, the molecule was called inactive in assay [3].

For the molecule `CCN(CCCc1ccccc1)CCCc1ccccc1`, the Potency entry in assay [1], in assay [2], in assay [5], in assay [6], in assay [9] and in assay [11] was “inactive” each time. For the same molecule, in assay [3], the call was inactive. In addition, the results for the Potency in [7], in [8] and in [12] were 0.871 µM (active), 6.92 µM (active) and 7.23 µM (active), respectively.

With `CC1(C)O[C@@H]2C[C@H]3[C@@H]4CCC5=CC(=O)CC[C@]5(C)[C@@]4(F)[C@@H](O)C[C@]3(C)[C@]2(C(=O)CCl)O1`, the Potency entry in [1], in assay [2], in assay [12] and in assay [10] was “inactive” throughout. Further, in assay [3], the molecule was called inactive. Further, the Potency was 5.01 µM (active) in assay [6], 34.7 µM (active) in assay [8] and 15.5 µM (active) in assay [9].

With `NS(=O)(=O)c1cc(-c2nn[nH]n2)c(NCc2cccs2)cc1Cl`, the Potency entry in assay [1], in assay [2], in assay [5], in assay [6], in [7] and in assay [8] was “inactive” in each case. In addition, the Potency result in assay [12] and in [10] was “inactive” in each case. Further, the call in assay [3] was inactive. The Potency in assay [9] is 24.5 µM (active).

With `CC[C@H]1CC[C@H](NCc2cc3c(cc2OC)[C@H]2C[C@H]2C(=O)N3C)[C@H](c2ccccc2)N1`, the Potency result in [1], in assay [8] and in assay [10] was “inactive” each time. For the same molecule, the values for the Potency in [2], in [4] and in assay [7] were 24.3 µM (active), 17.2 µM (active) and 7.1 µM (active), respectively. For the same molecule, the outcome in assay [3] was inactive.
